# Reference: PubChem BioAssay (EPA / NIEHS)
# Results filed as inconclusive are left out. The source made the active and inactive calls. The calls were made as follows, unless noted: active = hit-call score of the fitted dose curve at least 0.9, where 1 is the maximum; inactive = score below 0.9.
# Columns and labels:
# [1] = ATG_M_06_TRANS: Attagene TRANS-FACTORIAL HepG2 Assay for M06 Transcription Factor (Internal Marker) (AID 2282983; active = hit-call score of the fitted dose curve at least 0.9, where 1 is the maximum;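 also: reporter transcript level by RT-PCR then capillary electrophoresis fluorescence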); details: HepG2 Attagene TRANS M06 internal marker reporter
# In short: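 Read-out: fluorescent reporter cDNA fragments resolved by capillary electrophoresis after RT-PCR and HpaI cut. Source cells were HepG2 carrying transfected multi-reporter GAL4 constructs, dosed 24 h. Increase over DMSO control analysed.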
# [2] = ATG_M_32_TRANS: Attagene TRANS-FACTORIAL HepG2 Assay for M32 Transcription Factor (Internal Marker) (AID 2282984; active = hit-call score of the fitted dose curve at least 0.9, where 1 is the maximum;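 also: transcript level of a background control reporter unit measured by RT-PCR and capillary electrophoresis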); details: HepG2 Attagene TRANS M32 internal marker reporter
# In short: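 Cell-based TRANS-format assay in HepG2: exogenous chimeric GAL4 reporter units transiently expressed, compounds applied 24 h. Reporter mRNA detected by RT-PCR plus capillary electrophoresis; this readout is an internal background marker.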
# [3] = molecular target: Nuclear respiratory factor 1 (Homo sapiens) (UniProt Q16656); assay: ATG_NRF1_CIS: Attagene CIS-FACTORIAL HepG2 Assay for human Nuclear Respiratory Factor 1 (NRF1) Orphan Gene (AID 2282987); details: HepG2 NRF1 cis-element reporter, Attagene multiplex; actives raise or lower the signal
# In short: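 Endogenous factor activity was captured via cis-element-driven reporter transcripts in HepG2 cells. Following 24 h chemical treatment, transcripts were quantified by RT-PCR and capillary electrophoresis.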
# [4] = ATG_NFI_CIS: Attagene CIS-FACTORIAL HepG2 Assay for human Nuclear Factor I (NFI) (AID 2282989); details: HepG2 cis-regulatory reporter, NFI response element transcription; actives raise or lower the signal
# In short: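 Cells: human liver HepG2, transiently transfected with promoter-regulated reporter transcription units. Exposure 24 h. Detection: fluorescent RT-PCR products separated by capillary electrophoresis, normalised to DMSO negative control.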
# [5] = ATG_NF_kB_CIS: Attagene CIS-FACTORIAL HepG2 Assay for human Nuclear Factor Kappa B (NF-kB) (AID 2282991); details: HepG2 Attagene cis-factorial NF-kB reporter mRNA; actives raise or lower the signal
# In short: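 After 24 h compound incubation, transfected HepG2 cells yield total RNA; reporter cDNA is PCR-amplified, end-labelled with 6-FAM, HpaI-digested and analysed on a genetic analyser. Endogenous factor activity, DMSO-referenced bidirectional fit.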
# [6] = ATG_NRF2_ARE_CIS: Attagene CIS-FACTORIAL HepG2 Assay for human Nuclear Factor Erythroid 2 Related Factor 2 (NFR2) response to Antioxidant Response Elements (ARE) (AID 2282992); details: HepG2 Attagene ARE/NRF2 reporter, transcription factor activity; actives raise or lower the signal;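 as to AC50: reporter mRNA level measured by RT-PCR and capillary electrophoresis fluorescence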
# In short: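 Endogenous transcription factor activity in human liver HepG2 cells is tracked via a cis-element-driven reporter within a multiplexed set. mRNA induction is read by RT-PCR and capillary electrophoresis after 24 h, with DMSO as baseline.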
# [7] = ATG_Oct_MLP_CIS: Attagene CIS-FACTORIAL HepG2 Assay for human Octamer-Binding Transcription Factor (Oct) (AID 2282993); details: HepG2 Attagene cis-factorial Oct reporter, mRNA; actives raise or lower the signal
# In short: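 HepG2, transient MRTU transfection, cis promoter elements; 24 h dosing; RT-PCR/CE fluorescence read-out of reporter mRNA; fit both directions vs DMSO.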
# [8] = molecular target: Cellular tumor antigen p53 (Homo sapiens) (UniProt P04637); assay: ATG_p53_CIS: Attagene CIS-FACTORIAL HepG2 Assay for human p53 Transcription Factor (AID 2282994); details: HepG2 p53 cis-element reporter, Attagene mRNA; actives raise or lower the signal
# In short: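 Steps: transfect HepG2 with multiplexed cis reporter constructs; dose chemicals 24 h; extract RNA, reverse-transcribe, PCR-amplify reporter sequences; FAM-label, HpaI-digest, resolve fragments by CE. Activity fitted both directions relative to DMSO.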
# [9] = molecular target: human Peroxisome Proliferator-activated Receptor delta (PPARd), PPARD (gene 5467) (UniProt Q03181); assay: ATG_PPARd_TRANS: Attagene TRANS-FACTORIAL HepG2 Assay for human Peroxisome Proliferator-activated Receptor delta (PPARd) (AID 2283002; active = hit-call score of the fitted dose curve at least 0.9, where 1 is the maximum)
# In short: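 Transient HepG2 transfection (multiple GAL4-UAS RTUs, chimeric receptor-Gal4); 24 h dosing; total RNA → oligo(dT) RT → PCR → 6-FAM primer extension → HpaI cut → CE. Positive direction vs DMSO.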
# [10] = molecular target: Nuclear receptor subfamily 4 group A member 2 (Homo sapiens) (UniProt P43354); assay: ATG_NURR1_TRANS: Attagene TRANS-FACTORIAL HepG2 Assay for human Nuclear Receptor Related Protein 1 (NURR1) (AID 2282985; active = hit-call score of the fitted dose curve at least 0.9, where 1 is the maximum); details: HepG2 Attagene TRANS reporter, mRNA readout
# In short: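 Measures transcriptional activation by an exogenous NR-Gal4 chimera in transfected HepG2 liver cells. After 24 h, reporter RNA is reverse-transcribed, amplified and resolved by capillary electrophoresis; DMSO defines baseline.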
# [11] = molecular target: Myc proto-oncogene protein (Homo sapiens) (UniProt P01106); assay: ATG_Myc_CIS: Attagene CIS-FACTORIAL HepG2 Assay for human Myelocytomatosis (Myc) Proto-Oncogene Transcription Factor (AID 2282990); details: HepG2, Attagene cis-reporter transcription factor activity; actives raise or lower the signal
# In short: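 HepG2, transient MRTU transfection (cis promoters, endogenous TFs); 24 h dosing; TriZol RNA → oligo(dT) RT → PCR → 6-FAM primer extension → HpaI cut → CE. Bidirectional fit vs DMSO.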
# [12] = molecular target: Transcriptional activator Myb (Homo sapiens) (UniProt P10242); assay: ATG_Myb_CIS: Attagene CIS-FACTORIAL HepG2 Assay for human Myeloblastosis (Myb) Proto-Oncogene Transcription Factor (AID 2282986); details: HepG2 Attagene CIS-FACTORIAL Myb reporter transcription; actives raise or lower the signal
# In short: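 Multiplexed cis-reporter system in HepG2: transient transfection, 24 h treatment, mRNA readout by RT-PCR and capillary electrophoresis. Both increases and decreases are scored versus DMSO negative control.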
# [13] = molecular target: human Peroxisome Proliferator-activated Receptor alpha (PPARa), PPARA (gene 5465) (UniProt Q07869); assay: ATG_PPARa_TRANS: Attagene TRANS-FACTORIAL HepG2 Assay for human Peroxisome Proliferator-activated Receptor alpha (PPARa) (AID 2283001; active = hit-call score of the fitted dose curve at least 0.9, where 1 is the maximum;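 as to AC50: potency for gain of reporter signal over DMSO so agonist or activator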)
# In short: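 Transfected HepG2 cells treated with test chemical for 24 h. RNA isolated, reverse-transcribed with oligo(dT), PCR-amplified, FAM-labelled and HpaI-digested. Fragments sized by capillary electrophoresis; gain-of-signal fit relative to DMSO.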
# [14] = BSK_3C_TissueFactor: BioMAP Diversity Plus: 3C Assay for Tissue Factor Biomarker Activity (AID 2282997); details: BioMAP 3C HUVEC, tissue factor biomarker readout; actives raise or lower the signal
# In short: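 HUVEC, 3C system, 24 h post-dose; Tissue Factor by ELISA; bidirectional fit vs DMSO baseline.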
# [15] = BSK_3C_uPAR: BioMAP Diversity Plus: 3C Assay for Urokinase-type plasminogen activator receptor (uPAR) Biomarker Activity (AID 2282998); details: BioMAP 3C HUVEC, uPAR biomarker ELISA; actives raise or lower the signal
# In short: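 A multiplexed primary-cell system built on human umbilical vein endothelium was used, with chemical present for 24 h before reading. Cell-surface uPAR was detected by ELISA; signal change in either direction counted against DMSO.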
# [16] = BSK_4H_Eotaxin3: BioMAP Diversity Plus: 4H Assay for Eotaxin 3 Biomarker Activity (AID 2283000); details: primary human endothelial cells (HUVEC); actives raise or lower the signal;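 as to outcome: CCL26 protein level quantified by ELISA in parallel with SRB cytotoxicity check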
# In short: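 Readout is Eotaxin-3 (CCL26) level by ELISA in primary human umbilical vein endothelial cells harvested 24 h after chemical exposure; activity fitted in both directions against DMSO control.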
# [17] = read-out: Intercellular Adhesion Molecule 1 (ICAM1), ICAM1 (gene 3383); assay: BSK_3C_ICAM1: BioMAP Diversity Plus: 3C Assay for Intercellular Adhesion Molecule 1 (ICAM1) Biomarker Activity (AID 2283003); details: primary human endothelial cells (HUVEC); actives raise or lower the signal
# In short: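 ELISA read-out of ICAM-1; HUVEC (primary human), 3C system, 24 h post-dosing; bidirectional fit vs DMSO baseline.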
# [18] = molecular target: human Retinoic Acid Receptor beta (RARb), RARB (gene 5915) (UniProt P10826); assay: ATG_RARb_TRANS: Attagene TRANS-FACTORIAL HepG2 Assay for human Retinoic Acid Receptor beta (AID 2283004; active = hit-call score of the fitted dose curve at least 0.9, where 1 is the maximum)
# In short: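 Readout is reporter mRNA induction: RNA reverse-transcribed, PCR-amplified, FAM-labelled, HpaI-cut and resolved by capillary electrophoresis. Transiently transfected HepG2 cells carrying exogenous NR–Gal4 chimeras were dosed for 24 h; activity fitted upward relative to DMSO.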
# [19] = BSK_3C_VCAM1: BioMAP Diversity Plus: 3C Assay for Vascular cell adhesion molecule 1 (VCAM1) Biomarker Activity (AID 2282999); details: BioMAP 3C HUVEC, VCAM1 ELISA, cytokine-stimulated; actives raise or lower the signal
# In short: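 Activity fitted in both directions relative to DMSO, with ELISA measurement of the surface marker on primary HUVEC (3C) at 24 h post-treatment; parallel SRB staining (0.1% SRB, TCA-fixed, 560 nm) flagged overt cytotoxicity.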
# Chain of Nuclear receptor subfamily 4 group A member 2 (Homo sapiens) (P43354 whole entry, looked up, the tested form may be a part): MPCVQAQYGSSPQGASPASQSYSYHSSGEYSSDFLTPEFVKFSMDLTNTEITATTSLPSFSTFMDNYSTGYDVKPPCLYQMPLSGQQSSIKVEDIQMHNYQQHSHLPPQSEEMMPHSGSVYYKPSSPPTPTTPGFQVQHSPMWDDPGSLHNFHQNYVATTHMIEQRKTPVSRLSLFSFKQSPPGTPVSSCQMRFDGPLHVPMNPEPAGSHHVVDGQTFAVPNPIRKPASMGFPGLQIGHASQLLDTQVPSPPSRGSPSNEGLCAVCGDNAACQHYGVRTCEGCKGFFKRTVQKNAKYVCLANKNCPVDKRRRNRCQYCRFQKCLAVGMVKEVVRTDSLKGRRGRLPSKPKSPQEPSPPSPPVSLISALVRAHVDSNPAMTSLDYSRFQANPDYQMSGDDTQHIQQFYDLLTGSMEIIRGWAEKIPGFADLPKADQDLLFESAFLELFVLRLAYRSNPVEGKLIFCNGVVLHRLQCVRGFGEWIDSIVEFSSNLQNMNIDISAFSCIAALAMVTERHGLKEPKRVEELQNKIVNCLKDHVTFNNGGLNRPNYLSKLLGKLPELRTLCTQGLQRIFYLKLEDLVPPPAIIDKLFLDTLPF
# Chain of human Peroxisome Proliferator-activated Receptor alpha (PPARa), PPARA (gene 5465) (Q07869 whole entry, looked up, the tested form may be a part): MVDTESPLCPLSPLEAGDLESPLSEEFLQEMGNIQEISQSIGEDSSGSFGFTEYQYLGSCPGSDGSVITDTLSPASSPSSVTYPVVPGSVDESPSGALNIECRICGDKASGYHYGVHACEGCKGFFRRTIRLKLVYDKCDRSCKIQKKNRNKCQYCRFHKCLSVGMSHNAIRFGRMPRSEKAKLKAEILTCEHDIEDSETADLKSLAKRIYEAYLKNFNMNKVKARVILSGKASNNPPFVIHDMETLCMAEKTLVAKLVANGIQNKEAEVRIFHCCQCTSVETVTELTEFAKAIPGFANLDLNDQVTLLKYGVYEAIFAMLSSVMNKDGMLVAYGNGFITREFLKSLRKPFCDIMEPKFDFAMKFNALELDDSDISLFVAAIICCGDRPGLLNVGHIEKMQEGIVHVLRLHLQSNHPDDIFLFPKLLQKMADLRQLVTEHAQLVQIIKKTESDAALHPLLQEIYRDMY
# Chain of human Peroxisome Proliferator-activated Receptor delta (PPARd), PPARD (gene 5467) (Q03181 whole entry, looked up, the tested form may be a part): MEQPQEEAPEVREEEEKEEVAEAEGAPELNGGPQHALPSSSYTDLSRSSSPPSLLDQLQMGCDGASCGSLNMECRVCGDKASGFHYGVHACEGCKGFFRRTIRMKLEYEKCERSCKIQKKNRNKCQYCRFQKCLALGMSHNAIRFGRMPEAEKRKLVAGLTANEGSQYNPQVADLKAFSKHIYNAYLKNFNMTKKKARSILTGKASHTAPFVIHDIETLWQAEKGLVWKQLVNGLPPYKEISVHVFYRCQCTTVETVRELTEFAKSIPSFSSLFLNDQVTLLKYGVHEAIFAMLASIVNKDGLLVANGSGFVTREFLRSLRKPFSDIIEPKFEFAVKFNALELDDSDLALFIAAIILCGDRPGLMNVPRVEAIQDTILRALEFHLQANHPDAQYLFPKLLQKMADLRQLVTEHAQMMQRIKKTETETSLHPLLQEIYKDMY
# Chain of Nuclear respiratory factor 1 (Homo sapiens) (Q16656 whole entry, looked up): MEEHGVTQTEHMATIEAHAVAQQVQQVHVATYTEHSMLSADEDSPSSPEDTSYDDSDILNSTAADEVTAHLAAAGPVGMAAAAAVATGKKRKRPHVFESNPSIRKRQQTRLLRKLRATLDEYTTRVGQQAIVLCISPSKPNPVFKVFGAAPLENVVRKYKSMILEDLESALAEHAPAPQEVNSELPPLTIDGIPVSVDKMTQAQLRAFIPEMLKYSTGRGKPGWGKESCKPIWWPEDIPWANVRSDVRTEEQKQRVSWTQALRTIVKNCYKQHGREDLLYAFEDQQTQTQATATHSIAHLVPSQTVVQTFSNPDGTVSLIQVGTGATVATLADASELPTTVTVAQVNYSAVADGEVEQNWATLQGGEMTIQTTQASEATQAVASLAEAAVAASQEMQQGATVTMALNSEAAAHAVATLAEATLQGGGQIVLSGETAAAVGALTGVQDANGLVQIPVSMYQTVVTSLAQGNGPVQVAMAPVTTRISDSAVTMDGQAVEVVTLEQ
# Chain of Transcriptional activator Myb (Homo sapiens) (P10242 whole entry, looked up): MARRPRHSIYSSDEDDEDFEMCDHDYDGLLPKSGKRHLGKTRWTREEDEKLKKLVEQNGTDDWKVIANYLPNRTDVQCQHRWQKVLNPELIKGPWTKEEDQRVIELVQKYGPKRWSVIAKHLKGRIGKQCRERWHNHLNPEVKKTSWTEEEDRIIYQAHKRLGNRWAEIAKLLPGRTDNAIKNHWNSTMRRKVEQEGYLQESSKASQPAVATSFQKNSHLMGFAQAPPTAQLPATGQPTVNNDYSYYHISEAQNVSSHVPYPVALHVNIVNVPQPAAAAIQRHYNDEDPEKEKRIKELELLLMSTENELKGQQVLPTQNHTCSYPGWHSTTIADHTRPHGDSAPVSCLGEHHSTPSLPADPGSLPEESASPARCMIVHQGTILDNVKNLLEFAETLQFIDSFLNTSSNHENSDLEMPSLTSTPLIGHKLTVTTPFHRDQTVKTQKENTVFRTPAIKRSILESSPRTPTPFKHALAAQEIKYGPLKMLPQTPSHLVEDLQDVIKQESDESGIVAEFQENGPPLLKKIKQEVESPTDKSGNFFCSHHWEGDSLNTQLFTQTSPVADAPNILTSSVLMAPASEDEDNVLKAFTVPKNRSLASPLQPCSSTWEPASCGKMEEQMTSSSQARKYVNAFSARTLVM
# Chain of Myc proto-oncogene protein (Homo sapiens) (P01106 whole entry, looked up): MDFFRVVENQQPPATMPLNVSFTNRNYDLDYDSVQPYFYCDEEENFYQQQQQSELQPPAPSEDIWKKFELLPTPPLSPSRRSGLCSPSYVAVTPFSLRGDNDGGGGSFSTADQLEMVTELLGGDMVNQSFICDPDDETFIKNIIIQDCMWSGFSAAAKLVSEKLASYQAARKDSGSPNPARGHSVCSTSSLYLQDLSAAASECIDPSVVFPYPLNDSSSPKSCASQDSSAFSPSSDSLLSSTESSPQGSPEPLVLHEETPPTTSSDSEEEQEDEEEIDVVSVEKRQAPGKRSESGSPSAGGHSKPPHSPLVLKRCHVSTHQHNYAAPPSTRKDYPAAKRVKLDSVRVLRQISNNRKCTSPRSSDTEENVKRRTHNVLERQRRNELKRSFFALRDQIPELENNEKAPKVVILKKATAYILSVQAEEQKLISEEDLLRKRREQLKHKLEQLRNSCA
# Chain of Cellular tumor antigen p53 (Homo sapiens) (P04637 whole entry, looked up, the tested form may be a part): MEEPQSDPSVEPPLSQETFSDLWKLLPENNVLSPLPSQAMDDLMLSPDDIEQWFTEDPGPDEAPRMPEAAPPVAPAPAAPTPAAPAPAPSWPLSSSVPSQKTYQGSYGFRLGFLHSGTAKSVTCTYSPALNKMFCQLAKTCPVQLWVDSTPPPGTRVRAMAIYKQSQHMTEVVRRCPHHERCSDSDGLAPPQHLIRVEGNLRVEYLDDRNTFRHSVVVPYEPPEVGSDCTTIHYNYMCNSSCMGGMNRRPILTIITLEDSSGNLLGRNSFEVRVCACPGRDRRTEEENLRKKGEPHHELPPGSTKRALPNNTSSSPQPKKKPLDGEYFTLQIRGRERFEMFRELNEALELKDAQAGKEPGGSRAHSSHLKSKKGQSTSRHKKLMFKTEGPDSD
# Chain of human Retinoic Acid Receptor beta (RARb), RARB (gene 5915) (P10826 whole entry, looked up, the tested form may be a part): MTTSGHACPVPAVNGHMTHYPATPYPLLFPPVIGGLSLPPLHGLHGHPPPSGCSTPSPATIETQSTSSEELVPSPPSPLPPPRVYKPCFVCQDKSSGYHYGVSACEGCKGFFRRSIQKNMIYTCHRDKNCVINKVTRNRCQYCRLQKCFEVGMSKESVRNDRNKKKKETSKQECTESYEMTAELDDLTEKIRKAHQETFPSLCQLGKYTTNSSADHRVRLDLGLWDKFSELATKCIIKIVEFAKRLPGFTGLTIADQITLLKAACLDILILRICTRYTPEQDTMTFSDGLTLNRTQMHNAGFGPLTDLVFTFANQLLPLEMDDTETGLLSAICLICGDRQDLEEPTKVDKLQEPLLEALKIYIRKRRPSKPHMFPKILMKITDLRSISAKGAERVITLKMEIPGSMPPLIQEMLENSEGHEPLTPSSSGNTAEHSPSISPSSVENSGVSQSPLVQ
smiles,measurement,setting,value
C=CC(=O)N(C)C,outcome,[1],inactive
same,outcome,[2],inactive
same,outcome,[3],inactive
same,outcome,[4],inactive
same,outcome,[5],inactive
same,outcome,[6],inactive
same,outcome,[7],inactive
same,outcome,[8],inactive
same,outcome,[9],inactive
[O-][Cl+2]([O-])O,outcome,[1],inactive
same,outcome,[10],inactive
same,outcome,[3],inactive
same,outcome,[4],inactive
same,outcome,[11],inactive
same,outcome,[5],inactive
same,outcome,[6],inactive
same,outcome,[7],inactive
same,outcome,[8],inactive
O=C(CCl)CCl,outcome,[1],inactive
same,outcome,[10],inactive
same,outcome,[12],inactive
same,AC50,[3],56 µM (active)
same,outcome,[4],inactive
same,AC50,[5],33.4 µM (active)
same,AC50,[6],8.44 µM (active)
same,AC50,[7],26.1 µM (active)
same,AC50,[8],58.6 µM (active)
same,outcome,[13],inactive
C[C@H]1CCCC(=O)CCC/C=C/c2cc(O)cc(O)c2C(=O)O1,outcome,[1],inactive
same,outcome,[10],inactive
same,outcome,[12],inactive
same,AC50,[3],39.4 µM (active)
same,outcome,[4],inactive
same,outcome,[11],inactive
same,outcome,[5],inactive
same,outcome,[6],inactive
same,AC50,[7],10.7 µM (active)
same,outcome,[8],inactive
same,outcome,[13],inactive
same,outcome,[9],inactive
Nc1ccc(-c2ccc(N)c(Cl)c2)cc1Cl,outcome,[1],inactive
same,outcome,[10],inactive
same,outcome,[12],inactive
same,outcome,[3],inactive
same,outcome,[4],inactive
same,outcome,[11],inactive
same,AC50,[6],2.66 µM (active)
same,AC50,[7],5.49 µM (active)
same,outcome,[8],inactive
same,outcome,[14],inactive
same,AC50,[15],6.24 µM (active)
same,AC50,[16],1.93 µM (active)
same,outcome,[13],inactive
same,outcome,[17],inactive
CCOP(OCC)OCC,outcome,[1],inactive
same,outcome,[10],inactive
same,outcome,[12],inactive
same,outcome,[4],inactive
same,outcome,[11],inactive
same,outcome,[5],inactive
same,outcome,[6],inactive
same,outcome,[7],inactive
same,outcome,[8],inactive
same,outcome,[18],inactive
CCOP(=S)(OCC)Oc1nc(Cl)c(Cl)cc1Cl,outcome,[1],inactive
same,outcome,[10],inactive
same,outcome,[12],inactive
same,AC50,[4],69.6 µM (active)
same,outcome,[5],inactive
same,AC50,[6],33.4 µM (active)
same,AC50,[7],117 µM (active)
same,outcome,[8],inactive
same,outcome,[14],inactive
same,AC50,[15],33.5 µM (active)
same,outcome,[9],inactive
same,outcome,[17],inactive
C[C@@H](Oc1ccc(Cl)cc1Cl)C(=O)O,outcome,[1],inactive
same,outcome,[10],inactive
same,outcome,[12],inactive
same,outcome,[4],inactive
same,outcome,[5],inactive
same,outcome,[6],inactive
same,outcome,[7],inactive
same,outcome,[8],inactive
same,outcome,[13],inactive
CC(=[OH+])/C=C(/C)[O-].CC(=[OH+])/C=C(/C)[O-].CC(=[OH+])/C=C(/C)[O-].[Al],outcome,[1],inactive
same,outcome,[10],inactive
same,outcome,[12],inactive
same,outcome,[4],inactive
same,outcome,[5],inactive
same,outcome,[6],inactive
same,outcome,[7],inactive
same,outcome,[8],inactive
same,outcome,[13],inactive
Oc1c(I)cc(I)cc1I,outcome,[1],inactive
same,AC50,[10],100 µM (active)
same,outcome,[12],inactive
same,outcome,[3],inactive
same,outcome,[4],inactive
same,outcome,[5],inactive
same,outcome,[6],inactive
same,AC50,[7],34.5 µM (active)
same,outcome,[8],inactive
same,outcome,[14],inactive
same,AC50,[15],10.5 µM (active)
same,AC50,[19],15.5 µM (active)
same,AC50,[13],16.6 µM (active)
same,outcome,[17],inactive
CC1(C)Cc2cccc(O)c2O1,outcome,[1],inactive
same,outcome,[10],inactive
same,outcome,[12],inactive
same,outcome,[3],inactive
same,outcome,[4],inactive
same,outcome,[11],inactive
same,outcome,[6],inactive
same,outcome,[7],inactive
same,outcome,[14],inactive
same,outcome,[15],inactive
same,outcome,[16],inactive
same,outcome,[17],inactive
